{
  "source": "paper PMC12136788",
  "binders": {"B1": {"name": "27242051_27281840_773_CDS_ENSMUSG00000009621_ENSMUST00000056176|mouse|control|control (ssRNA)", "RNA": "GGGAGUUCUACAGUCCGACGAUCCAGCUCACUGUUUCUUAGUCCAAAUUUGUCAUGGCAGACUUUGAGGAAGGUGCGAAUAUUCUUCAGACACAAGAACUGGGACAUCUGCGGCCGGAAGUUGAUGUCCUUAAGGUCGAUGGACAACAGAGGAUUGAGCAUCA"}, "B2": {"name": "chr20:43533646:43533647:+_ENSG00000166913_ENST00000353703|hu_mus|FALSE|FALSE (ssRNA)", "RNA": "GGGAGUUCUACAGUCCGACGAUCGAAAUUCAGCGCCAGGCCGAGGCGAAUCGGGUGUGUAGGCUGCAUUUCUUUCUUGCUGAUUUCAAAUGCUUCUUGGUAAGCCUGCUGGGAGUUGGACACCGUGGUUUGUUUAUUUUCUCCCAACAGAGGAUUGAGCAUCA"}, "B3": {"name": "chr1:171751117:171751118:+_ENSG00000010165_ENST00000361735|hu_hu|motif|central (ssRNA)", "RNA": "GGGAGUUCUACAGUCCGACGAUCCUUUUAGGUAAGAGGUUCAUGUUCCUACUGCCGAAGCUGCGUUUUCAAGACUCCCCGGUUCCCUGUGAGAUACCAUUUGAGGAGCUUGCCCACCACACGCAGGCUCCGGGACACUGCAGUCAACAGAGGAUUGAGCAUCA"}, "B4": {"name": "chr10:120833061:120833062:-_ENSG00000107581_ENST00000369144|perfect_dup|motif|central (ssRNA)", "RNA": "GGGAGUUCUACAGUCCGACGAUCUUGGGACUCUUCUUUAGCAGCUUCUGUUUUUUCCUCUGCUAAUUUCAAAUAUGCCCGGACAACAUCUUCUAAAGAUUUAAUGUUUACCUGUUGGCAUAUGUUCUUAUAUUGAUAUAACCCCAACAGAGGAUUGAGCAUCA"}, "B5": {"name": "18861418_18861648_5666_CDS_ENSG00000157106_ENST00000446231|human|control|control (ssRNA)", "RNA": "GGGAGUUCUACAGUCCGACGAUCCAGCCUAGGGUCAUCCUCAUCUAAAGGAAUUUGACCAGCGUUGAGUUUAAGGAAAGUAAAGUAUGCACUGCAAGAGAGUUUGUACAGGCUGAAUAUUCUAUCUACAACUUUCCUCCACACCAACAGAGGAUUGAGCAUCA"}, "B6": {"name": "chr11:48615247:48615248:+_ENSMUSG00000020372_ENSMUST00000020640|perfect_dup|FALSE|FALSE (ssRNA)", "RNA": "GGGAGUUCUACAGUCCGACGAUCUCCAUCCCAGGAGCCUGAGAGGGCAAACUGGCCAUCUGAGGAGAUAACCACAUCACUAACAAAGUGGGAGUGACCCCGCAGAGCACGCUGUGGAAUUCCAUAGUUGGUCUCAUCCCUGGUCAACAGAGGAUUGAGCAUCA"}, "B7": {"name": "chr5:110835399:110835400:-_ENSG00000164211_ENST00000296632|hu_hu|motif|central (ssRNA)", "RNA": "GGGAGUUCUACAGUCCGACGAUCUGAGAGCCUGUCUCAAAAUUUAAAAAAAAAAAAGUGAAAAUGCCCUCUCUUAGAUAGCGGUUUACUUUAGGAAUAAAACCAAACAUUGUACUAGUGAACCAAAAACAUUUCAAAUUUUUCCAACAGAGGAUUGAGCAUCA"}, "B8": {"name": "chr1:39494564:39494565:+_ENSG00000168653_ENST00000372967|hu_hu|hu_hu_hu_mus_True|68_78 (ssRNA)", "RNA": "GGGAGUUCUACAGUCCGACGAUCAUGCAUUCGCCUCAUCGUUUUGUACCGAAGCAAACACUCUACGAAAUCAUCAUACUCUAUCUUGCACUCCUUUUUCGCCCGGGUCCCACCGAUCCCGUGUGCACACUCUAUCCACUCUUUCAACAGAGGAUUGAGCAUCA"}, "B9": {"name": "chr14:66974463:66974464:+_ENSMUSG00000022044_ENSMUST00000074523|mus_hu|mus_mus_mus_hu_False|18_58 (ssRNA)", "RNA": "GGGAGUUCUACAGUCCGACGAUCUUGUAGGACGACUUAUUCAGGGGAUCGGCCAGGAAGCAGGAGCAGAACAAGGACACUAGUGGGAGCUCCUUCAUCUUCUCUUUGUAGGCAGCAAGAGUCAUGUUUCUGGGAUCUGGUGGCCAACAGAGGAUUGAGCAUCA"}, "B10": {"name": "chr5:125866394:125866395:-_ENSMUSG00000008348_ENSMUST00000136312|mus_hu|FALSE|FALSE (ssRNA)", "RNA": "GGGAGUUCUACAGUCCGACGAUCACAACUUUAUUGAAAGGAAAGUGCAAUGAAAUUUGUUGAAACCUUAAAAGGGGAAACUUAGACACCCCCCCUCAAGCGCAGGACCAAGUGCAGAGUGGACUCUUUCUGGAUGUUGUAGUCCAACAGAGGAUUGAGCAUCA"}, "B11": {"name": "44041996_44042116_73_3pUTR_ENSMUSG00000034342_ENSMUST00000037644|mouse|control|control (ssRNA)", "RNA": "GGGAGUUCUACAGUCCGACGAUCUCGGCCGCGAGCGAGGGAAUGGAGCCGGGCGAGAAGGAGGGGCCUCUCCGGCAACCACCGCCGGCGCUCGCAGCCCAGGGAGUGAGAGGGAGGCGCCCGCCCUGAGGCGCGCCCCUGCGCCAACAGAGGAUUGAGCAUCA"}, "B12": {"name": "chr19:16212804:16212805:+_ENSG00000167460_ENST00000300933|hu_mus|hu_hu_hu_mus_False|78_78 (ssRNA)", "RNA": "GGGAGUUCUACAGUCCGACGAUCAACAAUUCUGGAGUGAAGGAAAGAUGUAACAUGCAAUUAAUUAAAAGCUCAGUCAGAAGGCACAUGGGCAACAAUGAUCACCCCAGCAUUCUCGCUUGGAAUGCUUAAAGACAAUCUGUUCAACAGAGGAUUGAGCAUCA"}, "B13": {"name": "chr14:54894545:54894546:-_ENSG00000100528_ENST00000216416|hu_mus|FALSE|FALSE (ssRNA)", "RNA": "GGGAGUUCUACAGUCCGACGAUCCUUCAUUGGUGGCGUUUUGCAUGCACUUAACUGGACCGAUUCUUCUGUGUUGUUCUAAGAGCUCACCAGAACAUAGAUCAUGCCGUAUAGGUAGUAAAAAAACGCUAGAAGGUAAAAAGCCAACAGAGGAUUGAGCAUCA"}, "B14": {"name": "chr12:96259795:96259796:+_ENSG00000139343_ENST00000266735|hu_mus|motif|central (ssRNA)", "RNA": "GGGAGUUCUACAGUCCGACGAUCGAGGACAUUAUUACACCUUAUUAGAACUUCGCCCAGAUGUCCAGACAGCGCCCCAUCGGUGUACUCUUCUGUAUUUGCAAGCUGCAUGUUCAUGUAGCCAUCCACGGAGACCAGGUAGCCCAACAGAGGAUUGAGCAUCA"}, "B15": {"name": "chr11:106117246:106117247:-_ENSMUSG00000020706_ENSMUST00000021048|mus_mus|motif|central (ssRNA)", "RNA": "GGGAGUUCUACAGUCCGACGAUCGCAGGCCUUACAAGUUAAAAGUAGAGGCUAGGAAGUAGAGUGCAAUAACUCGUAUCCGGAACGCUAGGAAGCAUCAACCAGAAGUUCUAUAUCUCUUCACAAAACUAGUGACCUCCAGUACAACAGAGGAUUGAGCAUCA"}, "B16": {"name": "chr7:20150648:20150649:-_ENSMUSG00000044709_ENSMUST00000117222|mus_mus|FALSE|FALSE (ssRNA)", "RNA": "GGGAGUUCUACAGUCCGACGAUCCUUGAAAGAAUAGGAAAUUAUGUCACUACAUCGAAGCAAGGCCUCGGCCUGUACACCUAUGGGAGUCUGCAGUUGGGAAACGUAGAAGUUGGCCACAUCCAGGUCUGUGGCUCCAAACUGCAACAGAGGAUUGAGCAUCA"}, "B17": {"name": "chr7:7679991:7679992:-_ENSG00000106399_ENST00000396682|hu_hu|hu_hu_hu_mus_False|18_58 (ssRNA)", "RNA": "GGGAGUUCUACAGUCCGACGAUCUGGGAUGAAUCUUUUCCAGCUUCCCCACGAAGCACACGGGCCGGUCGAUAUACUGAGCUAGCAUGCUGGCGUUGACGCGCGCUUUGGGGAGCUCCAUCAUGUCCUCCAUGAUUCUGCCGCCAACAGAGGAUUGAGCAUCA"}, "B18": {"name": "chrX:20248820:20248821:+_ENSMUSG00000001924_ENSMUST00000001989|mus_mus|mus_mus_mus_hu_True|48_58 (ssRNA)", "RNA": "GGGAGUUCUACAGUCCGACGAUCGGCGAAGUCCGUCACCACAAAGUCAGGUUCUGCCAGUGAGGCCACCAAGGAUUUAAAACUAAUCUUUUUCGGUACUUUGACCUGACUGACGAUGCCUCCACGGAUGUAGUCGGAGAAGUUCAACAGAGGAUUGAGCAUCA"}, "B19": {"name": "chr9:95013113:95013114:-_ENSG00000196305_ENST00000443024|hu_hu|hu_hu_hu_mus_False|78_78 (ssRNA)", "RNA": "GGGAGUUCUACAGUCCGACGAUCCUCAGUCAGAAAGGGCGUGUAAGGGGCCAUCAGUCUGCAAAGAGAAAGCAGGACACUGAACAGUGUCUCCAGAGCCAUGACACAGUCUUCCACCCCACUCUCACCCUUUAACCUCCUCCUCAACAGAGGAUUGAGCAUCA"}, "B20": {"name": "chr16:45382771:45382772:-_ENSMUSG00000022661_ENSMUST00000163230|mus_mus|mus_mus_mus_hu_True|48_88 (ssRNA)", "RNA": "GGGAGUUCUACAGUCCGACGAUCCUGGGUCAUGUUAUAAGACAAAUGGAUAGGGAGGGCAUGCUUCUCAAAAAAUGUGAGCUAUUGACUAAGACUAACAAUAUUUAUCUAGCUAUAAAAAUAAGUUAAAUGAAUAAGUUAAGACAACAGAGGAUUGAGCAUCA"}, "B21": {"name": "chrX:148369326:148369327:+_ENSMUSG00000025261_ENSMUST00000112622|mus_hu|FALSE|FALSE (ssRNA)", "RNA": "GGGAGUUCUACAGUCCGACGAUCCUUGUCUCGCAUUGAAUCAUUAGCUGUGCACAUCAACACAUUCCAAGCACAAAUUAAGAAAUGCAAACAGAACAAAAAAAUAUAUAUAUAUAUAAUUUUUUCCCCUAUCCAAAGGUUUCACAACAGAGGAUUGAGCAUCA"}, "B22": {"name": "52112337_52131274_754_3pUTR_ENSMUSG00000022637_ENSMUST00000114471|mouse|control|control (ssRNA)", "RNA": "GGGAGUUCUACAGUCCGACGAUCAUCAAUGGUUGACUUCAGAGCCAUUGCUUCCAGGCCAGAGCUGAUCUGAUGGACCUCAUGCAGGCACUGUCUGAAGACUUUCCAUGGUACAAUAGUUUUGUCUCCAAAAAACUUCCUCCACAACAGAGGAUUGAGCAUCA"}},
  "note": "In all, about 24,000 sequences were measured (“enrichment r”: median about 0.99, highest 2% from about 3.7 on). Only a sample is shown.",
  "data": [
    {"target": "T1, UNK ZnF1-3 (human, UniProt Q9C0B0 31-174)", "T1 sequence": "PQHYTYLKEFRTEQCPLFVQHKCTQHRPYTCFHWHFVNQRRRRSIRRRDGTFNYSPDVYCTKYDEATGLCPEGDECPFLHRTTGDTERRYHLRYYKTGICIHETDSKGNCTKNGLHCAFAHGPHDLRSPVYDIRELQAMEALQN", "experiment": "nsRBNS (natural sequence RNA bind-n-seq); RBNS binding buffer (assumed for nsRBNS): 25 mM Tris pH 7.5, 150 mM KCl, 3 mM MgCl2, 0.01% Triton X-100, 500 ug/ml BSA, 20 U/ml SUPERase-In, 4 C; UNK is unkempt and MSI1 is Musashi-1; names of the RNAs are library labels; protein concentration not given here; high values mean tight binding", "units": {"binding signal": "enrichment R"}, "values": [
      {"binder": "B1", "binding signal": 1.21},
      {"binder": "B2", "binding signal": 0.604},
      {"binder": "B3", "binding signal": 0.55},
      {"binder": "B4", "binding signal": 0.789},
      {"binder": "B5", "binding signal": 1.36},
      {"binder": "B6", "binding signal": 1.14},
      {"binder": "B7", "binding signal": 1.93},
      {"binder": "B8", "binding signal": 0.667},
      {"binder": "B9", "binding signal": 2.28},
      {"binder": "B10", "binding signal": 1.57},
      {"binder": "B11", "binding signal": 0.497},
      {"binder": "B12", "binding signal": 1.31},
      {"binder": "B13", "binding signal": 1.42},
      {"binder": "B14", "binding signal": 0.83},
      {"binder": "B15", "binding signal": 1.8},
      {"binder": "B16", "binding signal": 0.807},
      {"binder": "B17", "binding signal": 0.939},
      {"binder": "B18", "binding signal": 1.04},
      {"binder": "B19", "binding signal": 1.44},
      {"binder": "B20", "binding signal": 2.26},
      {"binder": "B21", "binding signal": 0.406},
      {"binder": "B22", "binding signal": 0.85}
    ]}
  ]
}
